± gives the standard deviation of the averaged measurements.
Key:
Experiment in all cases: promoter activity interaction Z-score (Lux/OD deviation from empty-vector control); higher = stronger promoter induction by the compound
[1] = system: E. coli BW25113 acrABp lux reporter
How it was run: (§1)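 Reporter strains of E. coli BW25113 grew at 37°C in 40 µl LB Lennox in 384-well plates. Readings of OD600 and luminescence were taken every 30 min over 12 h, integrated over 0–8 h (wild type) or 1–9 h (deletion strains), and wells below 10% of the median growth value were excluded. Scores are Z-transformed residuals of growth-normalised luminescence from a fit against a control.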

[2] = system: E. coli BW25113 marRABp lux reporter
How it was run: as §1

[3] = system: E. coli BW25113 micFp lux reporter
How it was run: as §1

[4] = system: E. coli BW25113 ompFp lux reporter
How it was run: as §1

[5] = system: E. coli BW25113 robp lux reporter
How it was run: as §1

[6] = system: E. coli BW25113 soxSp lux reporter
How it was run: as §1

[7] = system: E. coli BW25113 tolCp lux reporter
How it was run: as §1

[8] = 3.7 µg/ml, genetic background: wild type
[9] = 3.7 µg/ml, genetic background: ΔmarA
[10] = 3.7 µg/ml, genetic background: Δrob
[11] = 3.7 µg/ml, genetic background: ΔsoxS
[12] = 7.5 µg/ml, genetic background: wild type
[13] = 7.5 µg/ml, genetic background: ΔmarA
[14] = 7.5 µg/ml, genetic background: Δrob
[15] = 7.5 µg/ml, genetic background: ΔsoxS
[16] = 15 µg/ml, genetic background: wild type
[17] = 15 µg/ml, genetic background: ΔmarA
[18] = 15 µg/ml, genetic background: Δrob
[19] = 15 µg/ml, genetic background: ΔsoxS

## CC[C@H]1OC(=O)[C@H](C)[C@@H](O[C@H]2C[C@@](C)(OC)[C@@H](O)[C@H](C)O2)[C@H](C)[C@@H](O[C@@H]2O[C@H](C)C[C@H](N(C)C)[C@H]2O)[C@](C)(OC)C[C@@H](C)C(=O)[C@H](C)[C@@H](O)[C@]1(C)O [Clarithromycin]
[1]; [8]
  promoter activity interaction Z-score: 2.75 ± 0.78
[1]; [9]
  promoter activity interaction Z-score: -0.666 ± 0.051
[1]; [10]
  promoter activity interaction Z-score: 2.53 ± 0.28
[1]; [11]
  promoter activity interaction Z-score: 3.99 ± 2.9
[1]; [12]
  promoter activity interaction Z-score: 4.86 ± 2
[1]; [13]
  promoter activity interaction Z-score: 0.0124 ± 0.014
[1]; [14]
  promoter activity interaction Z-score: 3.88 ± 1.1
[1]; [15]
  promoter activity interaction Z-score: 5.27 ± 0.95
[1]; [16]
  promoter activity interaction Z-score: 6.01 ± 2.6
[1]; [17]
  promoter activity interaction Z-score: 5.11
[1]; [18]
  promoter activity interaction Z-score: 8.62 ± 0.52
[1]; [19]
  promoter activity interaction Z-score: 7.67 ± 6.7
[2]; [8]
  promoter activity interaction Z-score: 2.9 ± 0.24
[2]; [9]
  promoter activity interaction Z-score: 2.02 ± 0.13
[2]; [10]
  promoter activity interaction Z-score: 1.54 ± 0.29
[2]; [11]
  promoter activity interaction Z-score: 2.44 ± 1
[2]; [12]
  promoter activity interaction Z-score: 3.84 ± 0.18
[2]; [13]
  promoter activity interaction Z-score: 2.58 ± 0.055
[2]; [14]
  promoter activity interaction Z-score: 2.57 ± 1.6
[2]; [15]
  promoter activity interaction Z-score: 4.77 ± 2.4
[2]; [16]
  promoter activity interaction Z-score: 2.6 ± 3
[2]; [17]
  promoter activity interaction Z-score: 3.84
[2]; [18]
  promoter activity interaction Z-score: 4.65 ± 1.9
[2]; [19]
  promoter activity interaction Z-score: 7.29 ± 0.54
[3]; [8]
  promoter activity interaction Z-score: 0.345 ± 0.84
[3]; [9]
  promoter activity interaction Z-score: -0.264 ± 0.18
[3]; [10]
  promoter activity interaction Z-score: 0.13 ± 0.36
[3]; [11]
  promoter activity interaction Z-score: 0.346 ± 0.31
[3]; [12]
  promoter activity interaction Z-score: -0.0809 ± 0.56
[3]; [13]
  promoter activity interaction Z-score: -0.345 ± 0.18
[3]; [14]
  promoter activity interaction Z-score: 0.0824 ± 0.022
[3]; [15]
  promoter activity interaction Z-score: -0.272 ± 0.94
[3]; [16]
  promoter activity interaction Z-score: -2.17 ± 0.33
[3]; [17]
  promoter activity interaction Z-score: -0.213 ± 0.3
[3]; [18]
  promoter activity interaction Z-score: -0.078 ± 0.014
[4]; [8]
  promoter activity interaction Z-score: 4.02 ± 1.8
[4]; [9]
  promoter activity interaction Z-score: 2.83 ± 2.5
[4]; [10]
  promoter activity interaction Z-score: 3.22 ± 1.5
[4]; [11]
  promoter activity interaction Z-score: 4.01 ± 1.6
[4]; [12]
  promoter activity interaction Z-score: 4.44 ± 2.9
[4]; [13]
  promoter activity interaction Z-score: 4.37 ± 4.9
[4]; [14]
  promoter activity interaction Z-score: 3.77 ± 4.2
[4]; [15]
  promoter activity interaction Z-score: 3.43 ± 1.9
[4]; [16]
  promoter activity interaction Z-score: -0.0263 ± 3.9
[4]; [18]
  promoter activity interaction Z-score: -0.772
[4]; [19]
  promoter activity interaction Z-score: -2.44
[5]; [8]
  promoter activity interaction Z-score: -1.9 ± 0.13
[5]; [9]
  promoter activity interaction Z-score: -2.77 ± 0.23
[5]; [10]
  promoter activity interaction Z-score: -1.66 ± 0.048
[5]; [11]
  promoter activity interaction Z-score: -2.35 ± 0.33
[5]; [12]
  promoter activity interaction Z-score: -2.21 ± 0.12
[5]; [13]
  promoter activity interaction Z-score: -2.09 ± 0.24
[5]; [14]
  promoter activity interaction Z-score: -2.11 ± 0.083
[5]; [15]
  promoter activity interaction Z-score: -1.66 ± 0.9
[5]; [16]
  promoter activity interaction Z-score: -4.75 ± 0.23
[5]; [17]
  promoter activity interaction Z-score: -0.357 ± 0.99
[5]; [18]
  promoter activity interaction Z-score: -1.4
[6]; [8]
  promoter activity interaction Z-score: 0.201 ± 0.071
[6]; [9]
  promoter activity interaction Z-score: 0.637 ± 0.17
[6]; [10]
  promoter activity interaction Z-score: 0.258 ± 0.11
[6]; [11]
  promoter activity interaction Z-score: 3.14 ± 1.1
[6]; [12]
  promoter activity interaction Z-score: 1.35 ± 0.47
[6]; [13]
  promoter activity interaction Z-score: 1.62 ± 0.14
[6]; [14]
  promoter activity interaction Z-score: 1.1974 ± 0.00038
[6]; [15]
  promoter activity interaction Z-score: 3.99 ± 0.81
[6]; [16]
  promoter activity interaction Z-score: 0.664 ± 0.51
[6]; [17]
  promoter activity interaction Z-score: 2.07 ± 0.33
[6]; [18]
  promoter activity interaction Z-score: 1.44 ± 0.33
[6]; [19]
  promoter activity interaction Z-score: 1.96
[7]; [8]
  promoter activity interaction Z-score: 1.16 ± 0.087
[7]; [9]
  promoter activity interaction Z-score: 0.114 ± 1.9
[7]; [10]
  promoter activity interaction Z-score: 0.468 ± 0.18
[7]; [11]
  promoter activity interaction Z-score: 2.16 ± 2.1
[7]; [12]
  promoter activity interaction Z-score: 3.8 ± 1.3
[7]; [13]
  promoter activity interaction Z-score: 1.91 ± 0.99
[7]; [14]
  promoter activity interaction Z-score: 1.62 ± 0.65
[7]; [15]
  promoter activity interaction Z-score: 3.3 ± 1.4
[7]; [16]
  promoter activity interaction Z-score: 0.0472 ± 0.77
[7]; [17]
  promoter activity interaction Z-score: 0.874 ± 2.2
[7]; [18]
  promoter activity interaction Z-score: 1.26 ± 0.65
[7]; [19]
  promoter activity interaction Z-score: 3.6044 ± 0.00012

Source: the supplement of paper PMC12282887
